Values joined by “and” are separate entries in the source; they are usually repeats but may differ in a detail not shown here. Equal entries are not always repeated. Active and inactive are the calls of the source.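 The calls were made as follows, unless noted: active = compounds whose cell count with miR-34 switched on is under 0.7 times the count with it off; inactive = the rest.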
experiment: sensitizers of A549 cells to miR-34 induction, primary screen, imaging, A549 dox-inducible miR-34, nuclei and caspase counts (AID 1347080); conditions: A549 miR-34 inducible, Hoechst nuclei count, 48 h; stronger effect = lower value; also: test concentration not given here

Row | SMILES | fold change
1 | CCCCCCCCCCCCCC(=O)O[C@@H]1[C@@H](C)[C@@]2(O)[C@@H](C=C(CO)C[C@]3(O)C(=O)C(C)=C[C@@H]23)[C@@H]2C(C)(C)[C@]12OC(C)=O | 0.96 (inactive)
2 | CC[C@@]1(C2O[C@@H](C3O[C@@](O)(CC)[C@H](C)C[C@@H]3C)C[C@@H]2C)CC[C@H]([C@]2(C)CCC3(C[C@H](O)[C@@H](C)[C@@H]([C@H](C)[C@@H](OC)[C@H](C)C(=O)O)O3)O2)O1 (stereo partly specified) | 1.04 (inactive)
3 | C[N+]1(C)C2CC(OC(=O)[C@@H](CO)c3ccccc3)CC1C1OC12 (stereo partly specified) | 0.839 (inactive)
4 | CC(N)C(=O)OC(C)(C)Cc1ccc(Cl)cc1 (stereo unspecified) | 1.02 (inactive)
5 | CC1OC1P(=O)(O)O (stereo unspecified) | 1.08 (inactive) and 0.849 (inactive)

same assay, conditions: A549 miR-34 inducible, Hoechst nuclei count, 48 h; measured here: relative caspase fold change +Dox/-Dox

Row | SMILES | fold change
6 | N[C@@H](CC(=O)N1CCn2c(nnc2C(F)(F)F)C1)Cc1cc(F)c(F)cc1F | 5.09
7 | CCCCCCCCCCCCCC(=O)O[C@@H]1[C@@H](C)[C@@]2(O)[C@@H](C=C(CO)C[C@]3(O)C(=O)C(C)=C[C@@H]23)[C@@H]2C(C)(C)[C@]12OC(C)=O | 1.01
8 | CC[C@@]1(C2O[C@@H](C3O[C@@](O)(CC)[C@H](C)C[C@@H]3C)C[C@@H]2C)CC[C@H]([C@]2(C)CCC3(C[C@H](O)[C@@H](C)[C@@H]([C@H](C)[C@@H](OC)[C@H](C)C(=O)O)O3)O2)O1 (stereo partly specified) | 1.48
9 | C[N+]1(C)C2CC(OC(=O)[C@@H](CO)c3ccccc3)CC1C1OC12 (stereo partly specified) | 1.06
10 | CC(N)C(=O)OC(C)(C)Cc1ccc(Cl)cc1 (stereo unspecified) | 1.79
11 | CC1OC1P(=O)(O)O (stereo unspecified) | 1.1 and 5.83

same assay, conditions: A549 miR-34 inducible, Hoechst nuclei count, 48 h; measured here: total cells with miR-34 induction; stronger effect = lower value

Row | SMILES | cell count
12 | N[C@@H](CC(=O)N1CCn2c(nnc2C(F)(F)F)C1)Cc1cc(F)c(F)cc1F | 11900
13 | CCCCCCCCCCCCCC(=O)O[C@@H]1[C@@H](C)[C@@]2(O)[C@@H](C=C(CO)C[C@]3(O)C(=O)C(C)=C[C@@H]23)[C@@H]2C(C)(C)[C@]12OC(C)=O | 240
14 | CC[C@@]1(C2O[C@@H](C3O[C@@](O)(CC)[C@H](C)C[C@@H]3C)C[C@@H]2C)CC[C@H]([C@]2(C)CCC3(C[C@H](O)[C@@H](C)[C@@H]([C@H](C)[C@@H](OC)[C@H](C)C(=O)O)O3)O2)O1 (stereo partly specified) | 3480
15 | C[N+]1(C)C2CC(OC(=O)[C@@H](CO)c3ccccc3)CC1C1OC12 (stereo partly specified) | 10100
16 | CC(N)C(=O)OC(C)(C)Cc1ccc(Cl)cc1 (stereo unspecified) | 10500
17 | CC1OC1P(=O)(O)O (stereo unspecified) | 10700 and 11000

same assay, conditions: A549 miR-34 inducible, Hoechst nuclei count, 48 h; measured here: total cells without miR-34 induction

Row | SMILES | cell count
18 | N[C@@H](CC(=O)N1CCn2c(nnc2C(F)(F)F)C1)Cc1cc(F)c(F)cc1F | 13100
19 | CCCCCCCCCCCCCC(=O)O[C@@H]1[C@@H](C)[C@@]2(O)[C@@H](C=C(CO)C[C@]3(O)C(=O)C(C)=C[C@@H]23)[C@@H]2C(C)(C)[C@]12OC(C)=O | 250
20 | CC[C@@]1(C2O[C@@H](C3O[C@@](O)(CC)[C@H](C)C[C@@H]3C)C[C@@H]2C)CC[C@H]([C@]2(C)CCC3(C[C@H](O)[C@@H](C)[C@@H]([C@H](C)[C@@H](OC)[C@H](C)C(=O)O)O3)O2)O1 (stereo partly specified) | 3340
21 | C[N+]1(C)C2CC(OC(=O)[C@@H](CO)c3ccccc3)CC1C1OC12 (stereo partly specified) | 12100
22 | CC(N)C(=O)OC(C)(C)Cc1ccc(Cl)cc1 (stereo unspecified) | 10300
23 | CC1OC1P(=O)(O)O (stereo unspecified) | 9890 and 12900

experiment: viability rescue of complex I mutant cybrids, primary screen, cell-based, galactose medium, ATP luminescence (AID 1645843;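 active = z-score of at least 1.8 in each of two replicates, scored against plate mean and spread of sample wells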;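 also: positive z means more ATP and so rescue of galactose-driven cybrid death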); conditions: complex I mutant cybrid cells, 72 h, stronger effect = higher value

Row | SMILES | z-score
24 | CCn1cc(C(=O)O)c(=O)c2ccc(C)nc21 | 0.725 (inactive) and 0.425 (inactive)
25 | CC(N)C(=O)OC(C)(C)Cc1ccc(Cl)cc1 (stereo unspecified) | -0.85 (inactive)
26 | CC1OC1P(=O)(O)O (stereo unspecified) | 0.665 (inactive)

From PubChem BioAssay
